# Screening data as filed in PubChem.
# Hits are enriched below; roughly 7.1% of the tested compounds scored in any of these assays.
# MCF10A rereplic = induces DNA re-replication in MCF 10a normal breast cells; MCF 10A DNA re-replication, Hoechst nuclear intensity, 48 h; Potency, µM (highest dose often 46.1 µM), for inactives: at the highest dose activity, positive = re-replication, most hits filed as activators; actives 2.9% (n = 350,000); AID 624296; note: potency is the fitted concentration of half-maximal effect; % of control where 0% means no effect; nearly all actives have a fitted effect of over 50% in size
# SW480 rereplic = DNA re-replication induction in SW480 cells. SW480 DNA re-replication, Hoechst DNA content imaging, 48 h. Potency, µM (titrated, usually from 46.1 µM), without a hit: at the top dose re-replication activation, most hits filed as activators. actives 1.8% (n = 340,000). AID 624297; note: potency is the fitted concentration of half-maximal effect; % of control where 0% means no effect; nearly all actives have a fitted effect of over 55% in size
#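 Readout is total intensity of Hoechst-stained nuclei, excited at 405 nm and collected at 500-530 nm. Compound treatment lasted 48 hr at 37 C in 5% CO2 before staining.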
# PINK1 expr mod = modulators of PINK1 expression | PINK1 immunofluorescence, high-content cytometry, 24 h | actives 0.2% (n = 410,000) | Potency, µM (doses to about 76.6 µM), for the others: top-dose activation (PINK1 increase), usual class: activators; active = well fitted activation curve with a large enough effect; inconclusive = small, poorly fitted or top-dose-only effect; cell line not stated here; note: potency is the fitted concentration of half-maximal effect; % of control where 0% means no effect; nearly all actives have a fitted effect of over 65% in size
#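 Fluorescence from anti-PINK1 antibody, together with nuclear and cell stains, was scanned on a laser-scanning cytometer. Before staining, stable-line cells were incubated 24 hours with compounds at 5 concentrations; primary antibody 12 h at 10 degrees C.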
# S2 tox = cell viability loss in ATXN counter-screen; Potency, µM (top dose mostly 56.7 µM), usual class: cytotoxic; AID 651635; actives 0.49% (n = 400,000); S2 cells (HEK-293 line with an ATXN2-luciferase reporter) viability, CellTiter-Fluor protease fluorescence, 24 h; note: potency is the fitted concentration of half-maximal effect; nearly all actives have a fitted effect of over 40% in size
# ATXN2 expr inh = ATXN2 expression inhibition. HEK-293 ATXN2-luciferase reporter, luminescence, 24 h. Potency, µM (titrated, usually from 57 µM), inactives show top-dose activity change, negative = inhibition, usual class: inhibitors. actives 0.72% (n = 360,000). AID 1745845; note: potency is the fitted concentration of half-maximal effect; % is set by controls: 0 for no effect and ±100 for the full control effect; nearly all actives have a fitted effect of over 55% in size
#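 ATXN2-luciferase reporter cells (luciferase flanked by upstream and downstream ATXN2 gene portions) were treated 24 h at 37 °C with compounds at up to 57 uM. SteadyGlo luminescence gave expression; GF-AFC fluorescence gave viability.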
# IL1B secr inh = blocks inflammasome-driven IL-1 beta release. actives 4.7% (n = 360,000). THP-1 LPS/ATP IL-1B secretion, AlphaLISA, 16 h; stronger effect = lower value. AID 743279. activity change, % at 57.5 µM; in the data active = activity change below about -50%; inconclusive = mostly about -30% to -49%; note: % is set by controls: 0 for no effect and ±100 for the full control effect
#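 Secreted IL-1B measured by AlphaLISA bead assay after 16 h compound exposure of THP-1 cells; compounds (final up to 57.5 uM) added 1 h before LPS (250 ng/mL) and ATP (1.25 mM) stimulation; lower signal means less secretion.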
# * = called active by the depositor; i = inactive; u = inconclusive; x = no result shown; ! = not confirmed by another sample; [ ] = remark or other dose. Unless noted, calls come from the whole dose curve; as a rule, active = well fitted curve in the direction sought with a large enough effect; inconclusive = small, poorly fitted or top-dose-only effect, or another doubt; inactive = no such curve, though single readings can be large; an effect the other way counts as inactive or inconclusive.
SMILES,MCF10A rereplic,SW480 rereplic,PINK1 expr mod,S2 tox,ATXN2 expr inh,IL1B secr inh
CCOC(=O)C(c1ccccc1)C(Nc1ccc(F)cc1)c1ccccn1 (configuration not stated),1%,-14%,1%,i,x,15
COc1cc(/C=N/NC(=O)c2cccc(NC(=O)c3ccccc3)c2)ccc1O,1%,-5%,-1%,i,4%,u
COCc1c(C(=O)N/N=C\c2cccs2)nnn1-c1nonc1N,3%,-4%,u,i,17%,-68*
CC(C)N(C(=S)NCc1ccccc1)C(C)C,-2%,1%,0%,i,x,27
Cn1nc(C(=O)Nc2ccc(Br)cc2)cc1C(=O)Nc1ccc(Br)cc1,-2%,5%,0%,x,4%,22
CCOc1ccc(Nc2oc(/C=C/c3cccc(OC)c3)nc2C#N)cc1,x,x,1%,x,7%,x
CC(C)c1ccc(/C=C/C(=O)Nn2cnnc2)cc1,x,x,2%,x,x,x
CC1CN(S(=O)(=O)c2cccc3nsnc23)CC(C)O1 (configuration not stated),18µM*,21%,-6%[38.3 µM],i,3%,6
CN1C(=O)C(N=Nc2ccc([N+](=O)[O-])cc2)SC1=S (configuration not stated),u,3%,45µM*,i,-22%,-89*
CC(C)n1cnc2c(Nc3cccc(Cl)c3)nc(NCCCO)nc21,19%,u,0%,u,-34%,-95*
COc1ccccc1C(=O)Nc1ccnn1C1CCN(Cc2cn(C)c3ccccc23)CC1,-17%,11%,5%,u,x,-22
O=C(CC1C(=O)N(c2ccc(F)cc2)C(=O)N1Cc1ccc2c(c1)OCO2)Nc1ccc(Cl)cc1 (configuration not stated),x,x,3%,u,-22%,x
O=C(c1ccc2c(c1)OCO2)N1CCN(c2ccc(Cl)cc2)CC1,u,8%,-4%[38.3 µM],i,-17%,-6
COC1=C(OC)C(=O)C(CC=C(C)CCC=C(C)CCC=C(C)CCC=C(C)CCC=C(C)CCC=C(C)CCC=C(C)CCC=C(C)CCC=C(C)CCC=C(C)C)=C(C)C1=O,x,x,x,i,6%,x
CC(=O)Nc1ccc(S(=O)(=O)N2CCC(c3nnc(-c4ccc(C)cc4)o3)CC2)cc1,18%,1%,4%,18µM*,20µM*!,-14
O=S(=O)(Nc1ccc2c(c1)OCO2)c1ccc(Br)s1,18µM*,u,3%[38.3 µM],i,17%,6
O=C(c1ccco1)N1CCCN(Cc2cn[nH]c2-c2ccc(-c3ccccc3)cc2)CC1,u,-5%,0%,i,21%,-82*
CCOc1cc(CN2CCN(CCc3ccccc3)C(CCO)C2)ccc1OC (configuration not stated),-1%,u,-1%,i,-9%,-69*
O=S(=O)(c1ccc(Br)c2nsnc12)N1CCOCC1,21µM*,u,5%,i,0%,-54*
COc1ccc2[nH]c3c(NCCC4=CCCCC4)ncnc3c2c1,21µM*,u,-2%,u,u,-105*
CC(Oc1cccc(Cl)c1)C(=O)Nc1ccccc1N1CCCCC1 (configuration not stated),u,1%,u,i,7%,11
CC(=O)N1c2ccc(S(=O)(=O)N3CCCCCC3)cc2CC1C(=O)NCc1ccccc1 (configuration not stated),x,x,1%,i,-1%,x
Cn1nc(C(F)(F)F)c(-c2ccc(Br)cc2)c1NC(=O)Nc1ccc(F)cc1F,21µM*,-1%,u,i,u,x
NC(=S)N/N=C/c1ccc(C(F)(F)F)cc1,u,x,1%,i,-28%,0
